Results on 29 compounds are retold here after PubChem BioAssay (EPA / NIEHS).

Inconclusive results are not listed. Activity calls are given as the source filed them. The calls were made as follows, unless noted: active = hit-call score of the fitted dose curve at least 0.9, where 1 is the maximum; inconclusive = response in the unintended direction; inactive = score below 0.9.

The target of assay [1] is Androgen receptor (Homo sapiens) (UniProt P10275). Nature of the assay: ATG_AR_TRANS: Attagene TRANS-FACTORIAL HepG2 Assay for human Androgen Receptor (AR) (AID 2282973). To be noted: HepG2 Attagene TRANS-FACTORIAL AR reporter transcription. The essentials:
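Steps: transfect HepG2 with multiple GAL4-UAS reporter transcription units (TRANS format, exogenous NR-Gal4 protein); dose 24 h; isolate RNA, reverse-transcribe, PCR-amplify, FAM-label, HpaI-digest; resolve by capillary electrophoresis. Positive direction vs DMSO.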

The nature of assay [2]: Tanguay_ZF_120hpf_MUSC: Oregon State University Tanguay Lab 120 Hour Post-fertilization zebrafish Assay for Muscle Malformation (AID 2284401; active = hit-call score of the fitted dose curve at least 0.9, where 1 is the maximum; inactive = score below 0.9). The essentials:
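Scored as a binary brightfield endpoint at 120 hpf, fitted versus DMSO. Single dechorionated wild-type (Tropical 5D) zebrafish embryos per well, statically exposed at 28C from 6 hpf onward with final DMSO 0.64%.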

Chain of Androgen receptor (Homo sapiens) (P10275 whole entry, looked up, the tested form may be a part): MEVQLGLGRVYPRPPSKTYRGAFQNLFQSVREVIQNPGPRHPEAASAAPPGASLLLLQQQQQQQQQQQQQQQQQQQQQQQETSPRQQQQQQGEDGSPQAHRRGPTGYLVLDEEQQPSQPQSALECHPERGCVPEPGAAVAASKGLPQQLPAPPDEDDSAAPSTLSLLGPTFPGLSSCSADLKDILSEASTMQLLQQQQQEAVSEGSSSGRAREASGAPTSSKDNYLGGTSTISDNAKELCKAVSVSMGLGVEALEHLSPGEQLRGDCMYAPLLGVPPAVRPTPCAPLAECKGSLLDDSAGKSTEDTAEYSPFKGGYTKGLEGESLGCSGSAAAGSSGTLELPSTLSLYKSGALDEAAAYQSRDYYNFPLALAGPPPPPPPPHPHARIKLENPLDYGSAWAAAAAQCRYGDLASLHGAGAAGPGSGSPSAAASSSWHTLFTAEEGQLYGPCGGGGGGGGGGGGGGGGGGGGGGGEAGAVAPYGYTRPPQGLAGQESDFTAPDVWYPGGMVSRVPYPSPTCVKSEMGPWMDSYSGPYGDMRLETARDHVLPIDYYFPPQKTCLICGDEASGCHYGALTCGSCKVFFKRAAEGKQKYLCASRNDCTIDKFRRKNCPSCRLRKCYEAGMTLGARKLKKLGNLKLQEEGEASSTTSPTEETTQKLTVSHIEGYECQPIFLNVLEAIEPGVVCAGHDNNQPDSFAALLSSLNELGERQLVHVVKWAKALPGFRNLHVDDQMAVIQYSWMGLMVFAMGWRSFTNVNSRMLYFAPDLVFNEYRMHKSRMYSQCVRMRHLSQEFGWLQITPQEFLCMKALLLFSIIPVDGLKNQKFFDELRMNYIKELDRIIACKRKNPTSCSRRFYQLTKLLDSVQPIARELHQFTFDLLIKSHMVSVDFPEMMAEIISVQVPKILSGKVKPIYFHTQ

For `OCC(F)(F)C(F)(F)C(F)(F)C(F)F`, the outcome in assay [1] and in assay [2] was inactive.
Turning to `OCC(F)(F)C(F)(F)C(F)(F)F`, the result in assay [1] and in assay [2] was inactive.
As to `FC1CC(F)(F)C(F)(F)C1(F)F` (stereo not drawn), the compound was classed as inactive in assay [1] and in assay [2].
Take `Cc1ccc(S(=O)(=O)OCC(F)(F)C(F)(F)C(F)(F)C(F)(F)C(F)(F)C(F)F)cc1`: the compound was classed as inactive in assay [1] and in assay [2].
As for `O=C(O)C(F)(F)C(F)(F)C(F)(F)OC(F)(C(F)(F)F)C(F)(F)F`, the call in assay [1] and in assay [2] was inactive.
Consider `FC(F)(F)C(F)(F)C(F)(F)C(F)(F)C(F)(F)CCI`, for which the outcome in assay [1] and in assay [2] was inactive.
For the compound `FC(F)(F)C(F)(F)C(F)(F)C(F)(F)C(F)(F)C(F)(F)C(F)(F)I`, the compound was called inactive in assay [1] and in assay [2].
In the case of `OC(O)C(F)(F)C(F)(F)F`, the compound was classed as inactive in assay [1] and in assay [2].
As for `O=C(Cl)C(F)(F)C(F)(F)C(F)(F)C(=O)Cl`, the call in assay [1] and in assay [2] was inactive.
Take `FC(F)(F)C(F)(F)C(F)(F)CI`: the outcome in assay [1] and in assay [2] was inactive.
With `CCN(CCO)S(=O)(=O)C(F)(F)C(F)(F)C(F)(F)C(F)(F)C(F)(F)C(F)(F)C(F)(F)C(F)(F)F`, the compound was classed as inactive in assay [1] and in assay [2].
In the case of `O=C(O)C(F)(OC(F)(F)C(F)(OC(F)(F)C(F)(OC(F)(F)C(F)(F)C(F)(F)F)C(F)(F)F)C(F)(F)F)C(F)(F)F` (stereo not drawn), the compound was classed as inactive in assay [1] and in assay [2].
As for `O=S(=O)(O)C(F)(F)C(F)(F)C(F)(F)C(F)(F)C(F)(F)C(F)(F)C(F)(F)F`, the outcome in assay [1] and in assay [2] was inactive.
Take `O=C(O)CCC(F)(F)C(F)(F)C(F)(F)C(F)(F)C(F)(F)F`: the call in assay [1] and in assay [2] was inactive.
With `O=C(O)C=C(C(F)(F)F)C(F)(F)F`, the outcome in assay [1] and in assay [2] was inactive.
`O=P(O)(O)CCC(F)(F)C(F)(F)C(F)(F)C(F)(F)C(F)(F)C(F)(F)C(F)(F)C(F)(F)F`: the compound was called inactive in assay [1] and in assay [2].
With `NC(=O)C(F)(F)C(F)(F)C(F)(F)F`, the compound was classed as inactive in assay [1] and in assay [2].
Regarding `O=S(=O)(OCC(F)(F)F)C(F)(F)C(F)(F)C(F)(F)C(F)(F)F`, the outcome in assay [1] and in assay [2] was inactive.
For the compound `NC(O)(C(F)(F)F)C(F)(F)F`, the result in assay [1] and in assay [2] was inactive.
Regarding `O=C(CC(=O)C(F)(F)C(F)(F)F)C(F)(F)F`, the compound was classed as inactive in assay [1] and in assay [2].
`FC(F)(F)C(F)(F)C(F)(F)C(F)(F)C(F)(F)C(F)(F)CC1CO1` (stereo not drawn): the call in assay [1] and in assay [2] was inactive.
Turning to `C[Si](Cl)(Cl)CCC(F)(F)C(F)(F)C(F)(F)C(F)(F)C(F)(F)C(F)(F)F`, the compound was classed as inactive in assay [1] and in assay [2].
In the case of `C=CC(F)(F)C(F)(F)C(F)(F)C(F)(F)C(F)(F)C(F)(F)C(F)(F)C(F)(F)F`, the outcome in assay [1] and in assay [2] was inactive.
Take `O=C(O)C(F)(F)C(F)(F)C(F)(F)F`: the compound was classed as inactive in assay [1] and in assay [2].
As to `OCCCCC(F)(F)C(F)(F)C(F)(F)C(F)(F)F`, the compound was classed as inactive in assay [1] and in assay [2].
`NC(=O)C(F)(F)C(F)(F)C(F)(F)C(F)F`: the result in assay [1] and in assay [2] was inactive.
`OCC(O)CC(F)(F)C(F)(F)C(F)(F)C(F)(F)C(F)(F)C(F)(F)C(F)(F)C(F)(F)F` (stereo not drawn): the result in assay [1] and in assay [2] was inactive.
For `O=C(O)C(F)(F)C(F)(F)C(F)(F)OC(F)(F)F`, the compound was classed as inactive in assay [1] and in assay [2].
Take `O=P(O)(O)CCC(F)(F)C(F)(F)C(F)(F)C(F)(F)C(F)(F)C(F)(F)F`: the call in assay [1] and in assay [2] was inactive.
